Several values for one entry are separate records, joined by “and”; a condition that tells them apart may be missing. Equal entries are not always repeated. Screen size: about 300,000 compounds; about 5,400 (1.8%) were called active. Inconclusive results (about 28%) are left out. What follows is part of a selection rich in actives, with near analogues and random picks from the rest. Unmarked numbers belong to inactive results. The call rests on the fitted dose curve; tested in HEK293 cells.
Experiment: qHTS for inhibitors of binding or entry into cells for Marburg Virus
Settings: Marburg virus pseudotyped entry inhibition, cell reporter; series mostly up to 37.8 µM; activity change, negative = inhibition: at the top concentration
On the % scale 0 is the no-effect control and ±100 the full control effect; potency means the concentration at half of the fitted maximal effect.

Structure (SMILES)	activity change, negative = inhibition	Potency
Nc1cc(=O)n(Cc2ccccc2)c(=O)n1Cc1ccccc1	17%	
Cc1ccc(C(=O)OCC(=O)N2CCCCCC2)cc1S(=O)(=O)N1CCOCC1	4.19%	
COc1cccc(-n2c(N)cc(=O)nc2SCC(=O)Nc2cc(C)on2)c1	20.4%	
Cc1ccc(C)c(NC(=O)C2Cc3ccccc3CN2C(=O)OCc2ccccc2)c1 (stereo not drawn)		2.51 µM (active)
Cn1c(=O)c2c(nc(NCCc3ccccc3)n2Cc2ccccc2Br)n(C)c1=O	4.15% [at 46.1 µM]	
O=C(O)c1ccc(Cn2c(=S)[nH]c3cc(Cl)ccc3c2=O)cc1	-16.6% [at 46.1 µM]	
Cc1cc(NC(=O)C(C)SCC(=O)Nc2ccccc2N2CCCCC2)no1 (stereo not drawn)	-30%	
Cc1ccc(S(=O)(=O)N(CC(=O)NCc2ccco2)c2ccccc2C)cc1	22.1% [at 46.1 µM]	
Nc1ccc2c(c1)C(=Cc1cccnc1)c1ccccc1-2	-9.88%	
CCOC(=O)C1=C(c2ccccc2)Nc2ncnn2C1c1ccc(Cl)cc1 (stereo not drawn)	4.14% [at 46.1 µM]	
COc1cccc(-c2nc3cc(C)ccc3o2)c1		6.31 µM (active)
CC(C)c1ccc2c(c1)c(SC(C)(C)C)c(CC(C)(C)C(=O)O)n2Cc1ccc(Cl)cc1		11.2 µM (active) and 6.51 µM (active)
CCS(=O)(=O)Nc1ccc(C(=O)NCCSc2ccccc2)cc1	3.27%	
COc1cc(C=NNC(=O)c2cccnc2)ccc1OC(=O)c1ccccc1F	0.992%	
O=C(CN1CCc2ccccc2C1)Nc1cccc(S(=O)(=O)N2CCOCC2)c1	-29.4%	
CN1c2ccc(C=O)c3c(C=O)ccc(c23)N(C)C1(C)C		10 µM (active)
O=C(Nc1cc(S(=O)(=O)N2CCOCC2)ccc1N1CCOCC1)c1c(F)cccc1Cl	3.28%	
NC(=O)C1(N2CCCC2)CCN(Cc2ccccc2)CC1	-9.61%	
COc1ccc(C(=O)COC(=O)c2c(C)noc2C)cc1Cl	7.27% [at 46.1 µM]	
O=C(Nc1ccccc1N1CCN(c2ccccc2)CC1)c1cccc(F)c1	1.52%	
CC1(C)C(=O)CCC2(C)C1=CCC1C2C(=O)CC2(C)C1CCC2(O)C(=O)CO (stereo not drawn)	-26.4%	

Structure (SMILES)	activity change, negative = inhibition	Potency
O=C(NC1CCCC1)C(c1ccco1)N(C(=O)c1ccco1)c1ccc(F)cc1 (stereo not drawn)	-27.1% [at 46.1 µM]	
N#Cc1cc([N+](=O)[O-])ccc1NC(=O)COC(=O)c1cnccn1	21.5%	
CC(=O)c1cccc(-c2ccc(CN3C(CC(C)C)C(=O)N(Cc4cn(CC5CCCCC5)nn4)CCS3(=O)=O)cc2)c1 (stereo not drawn)	0.481%	
CN(C)c1cc2c(Nc3ccc4c(cnn4Cc4ccccc4)c3)ncnc2cn1		8.91 µM (active)
N=c1oc2ccccc2cc1C(=O)NCc1ccccc1	6.37%	
O=C(Cc1cccs1)N1CCCC(c2nc(-c3ccc(S(=O)(=O)N4CCCC4)cc3)no2)C1 (stereo not drawn)	-24.4%	
COc1ccc(C2(CNC(=O)Cc3ccc(OC)c(OC)c3)CCCC2)cc1	-28.1% [at 46.1 µM]	
CCC(=O)Nc1ccccc1N1CCN(S(C)(=O)=O)CC1	0.651%	
CCN1CCN(Cc2c(O)ccc3oc(C)c(C(=O)Nc4ccc(C)cc4C)c23)CC1	10.7% [at 46.1 µM]	
O=C(COC(=O)c1ccc([N+](=O)[O-])cc1Cl)NC(=O)c1ccccc1	11.8%	
COc1ccc(NC(=O)c2cccc(Cl)c2)c[n+]1[O-]	5.7%	
NC(=O)c1cc2ccccc2o/c1=N/NC(=O)c1cccc(F)c1	-5.08% [at 46.1 µM]	
O=C(CCc1nnc2ccc(NCc3ccccc3Cl)nn12)NCC1CCN(C2CCCC2)C1 (stereo not drawn)	-0.332% [at 46.1 µM]	
COc1ccc(CCNC2=C(Cl)C(=O)N(Cc3ccccc3)C2=O)cc1OC		11.2 µM (active)
Cc1ccc2nc(C)c3c(c2c1)N(c1ccccc1)CC3		5.62 µM (active)
O=C(NNc1nc(N2CCCC2)nc(N2CCCC2)n1)c1ccccc1	-22.7%	
Cn1c(=O)c2c(nc(NCCNC(=O)c3ccco3)n2Cc2ccccc2F)n(C)c1=O	-2.49% [at 46.1 µM]	
O=C(c1ccc2c(c1)N(Cc1ccc(F)cc1)C(=O)c1ccccc1S2(=O)=O)N1CCN(c2ccccn2)CC1		5.01 µM (active) and 3.16 µM (active)
C/C(=N\NC(=O)Cc1ccc(Cl)cc1)c1ccccn1		3.26 µM (active)
CCOC(=O)c1c(-c2cccc(C)c2)csc1NC(=O)c1c(-c2ccccc2)noc1C		0.316 µM (active)
COc1ccc(-c2nn(-c3ccccc3)cc2CN2CCCO2)c(F)c1	-6.45% [at 46.1 µM]	

Structure (SMILES)	activity change, negative = inhibition	Potency
CC1CCN(C(=O)/C(=C\c2ccccc2)NC(=O)c2ccccc2)CC1	-1.05% [at 46.1 µM]	
Cc1nn2c3cc(N4CCOCC4)ccc3nc2c2ccccc12	-9.17%	
Oc1cccc(C2c3[nH]c4ccccc4c3CCN2Cc2cnn(-c3ccccc3)c2)c1 (stereo not drawn)	-8.18% [at 46.1 µM]	
CN1CCN(c2ccc(NC(=O)c3cc(Cl)c4c(c3)OCCO4)cc2)CC1	-14.5% [at 46.1 µM]	
S=c1[nH]nc(-c2ccco2)n1/N=C/c1ccccc1	15.3% [at 46.1 µM]	
O=C(c1ccccc1)c1ccc(OCC(O)CN2CCCC2)cc1 (stereo not drawn)	-24% [at 46.1 µM]	
CCOc1ccc(C2c3[nH]c4ccccc4c3CCN2Cc2cccn2-c2ncccn2)cc1 (stereo not drawn)		3.16 µM (active)
CCOc1ccc(S(=O)(=O)N2CCN(C(=S)NCC3CCCO3)CC2)cc1 (stereo not drawn)	22.4% [at 46.1 µM]	
COc1ccc(C(=O)O)cc1S(=O)(=O)NC1CCN(Cc2ccccc2)CC1	-1.19%	
N#CC1=C(SCc2ccc(C#N)cc2)N=C(N)C(c2nc(-c3ccccc3)cs2)C12CCCCC2 (stereo not drawn)		7.08 µM (active)
CCOC(=O)C1(Cc2ccccc2C)CCCN(C(=O)c2ccc(COC)o2)C1 (stereo not drawn)	-28%	
O=C1CC(C(=O)O)NC(=S)N1 (stereo not drawn)	0.164% [at 46.1 µM]	
CCOC(=O)N/N=C1\C[C@@H](O)[C@@H](O)[C@@H]2[C@@H]3C(=O)N(C4CCCCC4)C(=O)[C@@H]3CC[C@@H]12	19.7% [at 14.2 µM]	
O=C(O)c1ccc2c(=O)n3c(nc2c1)/C(=C/c1ccc(OC(F)F)cc1OC(F)F)CC3	14.9% [at 46.1 µM]	
COCCN(CCOC)C(=S)Nc1ccccc1Cl	-0.33% [at 46.1 µM]	
CN(C)C(=O)CCc1ccc2c3c([nH]c2c1)[C@]1(CCC2CCCC2)[C@@H](C(=O)N2CCOCC2)C[C@H](CC(=O)NCc2ccco2)C(=O)N1CC3	2.09%	
Cc1cc(C)c2cc(CN(Cc3nnnn3Cc3ccc(F)cc3)C3CCCC3)c(=O)[nH]c2c1	2.92%	
COc1ccc2oc(N)nc2c1	10.7%	
O=C(COC(=O)c1cccs1)Nc1ccccc1Cl	17.9% [at 46.1 µM]	
Cc1cccc2cc(CN(Cc3nnnn3Cc3ccccc3)C3CCCC3)c(=O)[nH]c12		16.4 µM (active)
COCCNCCOCCOc1cccc(OC)c1	-0.109%	
